101 compounds from ChEMBL document CHEMBL4513216, “Probing the Open Global Health Chemical Diversity Library for Multistage-Active Starting Points for Next-Generation Antimalarials” (ACS Infect Dis, 2020) can be followed below.

In all, about 68,000 compounds went through this assay and about 2,700 (4%) showed an effect of 50% or more. What follows is part of a selection rich in strong results, with near analogues and random picks from the rest.

This assay deals with Plasmodium berghei. Description: Screen against P. berghei liver stage (PbLuc), transformed with Luciferase, at 2uM. Conditions: tested at 2 uM. The assay is classed as functional, HepG2.
Take `CC(SCC(=O)N(C)CC(=O)NC1CC1)c1ccccc1F` (stereo unspecified): the INHIBITION is reported as -16.7%. As for `CN(CCc1ccccc1)C(=O)c1cc(CN2CCC(O)CC2)on1`, the figure is -10.41%; as for `CN(CCc1ccccc1)Cc1cc(C(=O)N2CCCC2(C)C)no1`, 61.89%. As for `CN(CCc1ccccc1)Cc1cc(C(=O)N2CCN(C)C(=O)C2)no1`, the figure is -64.43%. As for `CN(CCc1ccccc1)Cc1cc(C(=O)N2CCSCC2)no1`, the figure is 72.05%. Consider `CCC1CN(C(=O)c2cc(CN(C)CCc3ccccc3)on2)CCO1` (stereo unspecified), for which the INHIBITION is given as -11.41%. As for `CN1CCCN(C(=O)c2cc(CN(C)CCc3ccccc3)on2)CC1`, the figure is 5.28%; as for `CN(C)C(=O)[C@H]1C[C@H]2OCC[C@H]2N(Cc2ccc(F)cc2)C1`, 35.38%; as for `CC(C)NC(=O)N1CCC2(CC(=O)N(c3cccc(C#N)c3)C2)C1` (stereo unspecified), -8.23%. As for `Cc1cc(C)n(C2CCN(Cc3c(-c4cc(C)on4)nn(C)c3Cl)C2)n1` (stereo unspecified), the figure is -11.77%. As for `Cc1ccc(CCC(=O)N2CCOCC2c2ncon2)c(C)c1` (stereo unspecified), the figure is 35.23%; as for `CN(C[C@H]1CN2CC[C@H]1C[C@@H]2CNC(=O)c1ccco1)c1ccccc1`, 65.7%; as for `O=C1N(CC2CC2)CCC12CCCN(c1ncc(F)cn1)C2` (stereo unspecified), -14.61%. Take `CC(c1ccncc1)n1cc2nc(N(C)C)[nH]cc-2c1=O` (stereo unspecified): the INHIBITION is 20.82%. As for `CCc1nnc(CNC(=O)CCC2CCCN(C)C2)s1` (stereo unspecified), the figure is 52.47%; as for `Cc1nnc(CNC(C)c2cc(C)c(F)c(C)c2)s1` (stereo unspecified), 31.51%.

In the case of `COCCNC(=O)C1CN(Cc2ccncc2)Cc2ccnn2C1` (stereo unspecified), the INHIBITION is recorded as -15.71%.

As to `Cc1cnc(Nc2cccc(C3CCCN3C(=O)CO)n2)s1` (stereo unspecified), the INHIBITION is 35.31%.

As to `CCN(CCn1cccn1)Cc1nc(-c2cccs2)oc1C`, the INHIBITION stood at -9.1%.

Turning to `Cc1ccccc1SC1CCN(C(=O)C2[C@H]3CNC[C@@H]23)CC1` (stereo partly specified), the INHIBITION is on record as 2.49%. Consider `COc1ccc(CCC(=O)N(C(C)C)C2CCOCC2)cc1`, for which the INHIBITION is recorded as 20.76%. As for `O=C(NCCc1nnc2n1CCCCC2)N1CCC2(CCOC2)C1` (stereo unspecified), the figure is 69.67%; as for `COc1cccc2ccc(CN3CCN(c4cccnc4)CC3)nc12`, -18.81%.

As to `COCCCNc1ncc(-c2cccc(F)c2)c(-c2nccn2C)n1`, the INHIBITION worked out at -18.57%. Take `Cn1cc(CNC(=O)c2cc3c(s2)CCCCC3)cn1`: the INHIBITION is 36.66%. As for `CC(C)(C)OC(=O)N1CCC(NCc2cnn(C(C)(C)C)c2)CC1`, the figure is -13.89%; as for `Cc1nc(C)c(CN2CCOC[C@H](Oc3ccccc3)C2)s1`, 64.92%.

Regarding `CC(C)(CN1CCC(Cc2ccc(C(=O)O)cc2)C1)N1CCOCC1` (stereo unspecified), the INHIBITION came to 52.01%. Regarding `O=C(NCCCn1cccn1)N1CCCC1c1cccs1` (stereo unspecified), the INHIBITION was -13.45%. On to `CN1C(=O)C2(CCN(CC3CCC3)C2)c2ccccc21` (stereo unspecified), for which the INHIBITION was 19.05%. Consider `CCCS(=O)(=O)NCc1nc(C)cc(N2CCCC2)n1`, for which the INHIBITION is reported as 15.84%. Turning to `CCOCc1cncc2c1CCN(S(=O)(=O)c1ccccc1)C2`, the INHIBITION is given as -18.7%. With `CCOCCN1CCN(CC(=O)N2CCC2)CC1CC` (stereo unspecified), the INHIBITION turned out to be 53.98%. Regarding `COCCNS(=O)(=O)c1ccc(Cl)c(C(=O)N(C)Cc2ccsc2)c1`, the INHIBITION is recorded as 13.76%. As for `COc1ccc([C@@H]2CN(C(=O)CS(C)(=O)=O)C[C@H]2NC(C)=O)cc1`, the figure is 1.85%. Consider `O=C(N1CCc2ccccc2CC1)C1(O)Cc2ccccc2C1`, for which the INHIBITION is 32.93%.

Consider `COc1ccc(OC)c(CN(C)c2ncc(S(N)(=O)=O)s2)c1`, for which the INHIBITION is reported as -28.18%. As for `CNc1cccc(C2CCCN(C(=O)c3cnccn3)C2)n1` (stereo unspecified), the figure is 36.98%; as for `CN1CCCCC1Cc1nc2c(cc1C(N)=O)CCC2` (stereo unspecified), 62.39%; as for `Cc1nc2c(cc1C(=O)O)CCN(CC1CC1)CC2`, -14.21%. As for `COC1CCN(C(=O)CCn2cccn2)CC1`, the figure is 26.61%. Regarding `Cc1cc2c(cc1C)OC1(C=C2)CCN(CC(=O)N2CCOCC2)CC1`, the INHIBITION is given as 54.2%. As for `COCc1nc(C(=O)NS(=O)(=O)c2cc(F)ccc2F)cs1`, the figure is 29.37%. Regarding `Cc1nc(C(=O)N2CCN(c3ccc(Cl)c(Cl)c3)CC2)cs1`, the INHIBITION was found to be 23.19%. Consider `Cc1ccc(C(CNCc2cccn2C)N2CCOCC2)s1` (stereo unspecified), for which the INHIBITION came out at -24.42%. As for `CC(C)c1nnc(NC(=O)C2CSCN2C(=O)C2CCC2)s1` (stereo unspecified), the figure is -52.32%; as for `Cc1nc(CN2CCCC2c2noc(C3CC3)n2)nc2ccccc12` (stereo unspecified), 22.29%; as for `CS(=O)(=O)NCCNC(=O)Cc1ccc(Br)s1`, 12.55%.

As to `COc1cccc2c(=O)n(C3CCNCC3)cnc12`, the INHIBITION is recorded as 24.6%. As for `Cc1cc(CN2C[C@@H]3CN(C(=O)c4cccn4C)CCO[C@@H]3C2)no1`, the figure is 9.45%; as for `CC(C)(Cn1cnc(-c2ccccc2)c1-c1ccco1)N1CCOCC1`, -9.41%. Consider `O=C(Cn1cc(C(=O)O)ccc1=O)NCc1ccc(F)c(Cl)c1`, for which the INHIBITION is on record as 11.14%. For `CCc1ccc2c(c1)C(CCNC(=O)Cc1ccc(F)cc1)C(=O)N2` (stereo unspecified), the INHIBITION is given as 33.22%. As for `Cc1nc2[nH]cnc(NCCN3CCCC3)c-2n1`, the INHIBITION stood at -20.68%.

In the case of `Cc1ccc(N(CC(=O)N2CCCCC2)C(=O)C2COCCO2)cc1` (stereo unspecified), the INHIBITION is 72.49%. Take `O=C(NCc1nnc2n1CCCCC2)N1CCC2(CCCCC2)C1`: the INHIBITION was found to be 55.36%.

With `CN(C)c1nc(N2CCCC2)nc2c1CCN(Cc1nccn1C)CC2`, the INHIBITION is reported as 55.92%. In the case of `Cc1cnn(CC2CCCN2C(=O)c2sccc2C#N)c1` (stereo unspecified), the INHIBITION amounted to 16.25%. As to `Cc1cccc(CN2CCCC2c2cccc(CCC(=O)O)n2)c1` (stereo unspecified), the INHIBITION is recorded as -46.81%. In the case of `COc1ncccc1CNC(=O)NCc1ccco1`, the INHIBITION was -2.87%.

As to `COc1c(C)cnc(CNC(=O)CCOCC(C)C)c1C`, the INHIBITION amounted to 5.17%. Consider `CCN(C)C(=O)c1cc(-c2cn(C(C)C)cn2)n2ccccc12`, for which the INHIBITION turned out to be 73.98%.

In the case of `O=C(Nc1ccccc1)N1CCn2nnc(COc3cccnc3)c2C1`, the INHIBITION is 11.72%. As for `CC1=N[C@@]2(CC[C@@H]3CN(CC4CC4)C[C@@H]32)C(=O)N1CC(C)C`, the figure is 28.85%; as for `FC(F)(F)c1ccc2nc([C@H]3CCN(C4CCCCC4)C3)[nH]c2c1`, -5.77%; as for `Cc1ccc(OCCN2CCN(Cc3cnn(CCO)c3)CC2)cc1`, -72.55%. Take `CCCC(=O)NCC(=O)NC(c1ccc(Cl)cc1)C(F)(F)F` (stereo unspecified): the INHIBITION is given as 28.25%. As for `Nc1ncc(C(=O)N2CCC3(CCCO3)CC2)c(-c2ccccc2)n1`, the figure is 14.83%; as for `O=C(NC1CCCCC1)NC1CCCc2c1cnn2CCO` (stereo unspecified), -39.36%. Consider `CC1(C)CNC(=O)CN(C(=O)Cc2ccccc2)C1`, for which the INHIBITION was determined as 30.56%.

As to `CCn1nc(C)c(CNC(=O)c2nnc3ccccc3n2)c1C`, the INHIBITION worked out at 70.37%. `COc1ccccc1S(=O)(=O)N1CCN(C)[C@@H]2CS(=O)(=O)C[C@@H]21`: the INHIBITION is 40.88%. For the compound `CN(C)C(=O)c1cn[nH]c1C1(C)CCN(c2ncccn2)CC1`, the INHIBITION amounted to -16.2%. Consider `COCCOCCCNC(=O)c1cc(Cl)cc2cccnc12`, for which the INHIBITION is -18.52%. As for `COc1ccnc(N2CCN(C(=O)Cc3ccc(C)s3)CC2)n1`, the figure is -9.9%; as for `Cc1nc(N(C)C)ncc1C(=O)NCCc1csc(-c2ccncc2)n1`, 40.05%. On to `Cc1ccc(C(=O)NCCCNS(C)(=O)=O)cc1-n1cccc1`, for which the INHIBITION worked out at 54.49%. With `Cc1ccc(C(=O)N2CCN(Cc3ccccc3)CC2)n1C`, the INHIBITION is 52.17%. Consider `CN(Cc1ccccn1)C1CC2(CCN(Cc3ccccn3)CC2)C1`, for which the INHIBITION is 34.48%. As for `Cn1cnc(-c2ccc(F)cc2)c1NC(=O)CCNC(=O)C(C)(C)C`, the figure is 37.66%; as for `O=C(Cc1ccsc1)NC1CCc2c(ccc(=O)n2CC2CC2)C1` (stereo unspecified), 6.85%; as for `CC(C)=CCC/C(C)=C/CN1CCN(C)C2(CCNC(=O)CC2)C1` (stereo unspecified), 43.94%. As for `C[C@@H]1CN(CC(C)(C)N2CCOCC2)C[C@@]1(O)C1CC1`, the figure is -10.59%; as for `CC(=O)N1CCS(=O)(=O)[C@@H]2CCN(CC(C)C)CC[C@@H]21`, 60%. As to `O=C(c1ccsc1)N1CCC(Nc2cccnn2)CC1`, the INHIBITION came out at 2.8%.

`CCS(=O)(=O)N1CCC(c2nnc(C(F)(F)F)o2)CC1`: the INHIBITION is 14.97%. As for `COC(=O)CCC(=O)NC1CCCc2cc(OC(F)F)ccc21` (stereo unspecified), the figure is -41.81%; as for `O=C(COc1ccccc1)NCCNC(=O)c1scnc1Cl`, 7.71%. As for `Nc1nnc(CCNc2ncnc3c2CCN(C(=O)C2CC2)C3)s1`, the figure is 11.9%; as for `Cc1noc(C)c1C(=O)NCC(C)N(C)C` (stereo unspecified), 8.37%; as for `Cc1ccsc1C(O)CNC(=O)Cc1ccc(S(=O)(=O)C(C)C)cc1` (stereo unspecified), 16.03%.

Turning to `Nc1cc2c(nn1)CCN(C(=O)c1cccc3c1OCO3)C2`, the INHIBITION is 4.55%. As for `CN(C)c1ncc(-c2ccncc2)c(CCNC(=O)C2CC2)n1`, the figure is -33.32%. Regarding `CCN1CC(COC(=O)c2ccc(Br)cc2F)CC1=O` (stereo unspecified), the INHIBITION turned out to be 17.86%.

`NCc1cn(CC2CCCN(C(=O)NCc3ccc(Cl)cc3)C2)nn1` (stereo unspecified): the INHIBITION came out at 62.51%.

In the case of `Cc1nc2cc(O)nn2c(C)c1CCC(=O)NCCCC(C)C`, the INHIBITION amounted to 37.68%. `CCC(O)CNC(=O)c1cc(COc2ccc(OC)cc2Cl)[nH]n1` (stereo unspecified): the INHIBITION is listed as 52.98%. As for `CN(CC1COCCO1)c1ncnc2cc(F)ccc12` (stereo unspecified), the figure is 22.62%; as for `CN(C)c1ccc(C(=O)Nc2ccn(Cc3ccccn3)n2)cn1`, -44.17%.

For `CC(Cn1cccn1)NC(=O)NCc1cccnc1OC1CCCC1` (stereo unspecified), the INHIBITION is 39.32%. With `Cc1ccc(C(=O)N2CCc3ncnc(C)c3CC2)o1`, the INHIBITION is 32.97%.
